A selection: hits, their analogues and other compounds. The true share with any hit is near 4.2%.
Mtb FBA inh – inhibitors of M. tuberculosis fructose-bisphosphate aldolase; P9WQA3; purified M. tuberculosis FBA, fluorescence read-out; inhibition, % at 1 µM; 360,000 tested, 2.3% active; AID 588726; in the data active = inhibition above about 27%;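 also: 0% = vehicle and 100% = reference inhibitor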
GDH-TPI counter-1 – inhibits GDH-TPI coupling enzymes, artifact for Mtb FBA screen; GDH-TPI coupled enzyme counterscreen, NADH absorbance; inhibition, % at 4.8 µM; 360,000 tested, 1.2% active;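 also: 0% = DMSO wells and 100% = wells lacking the enzyme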
CCHF vOTU inh – blocks the CCHF virus ovarian tumor domain protease | CCHFV vOTU protease, Pep-AMC fluorescence | inhibition, % at 11.5 µM | 370,000 tested, 0.55% active; also: 0% = vehicle wells with enzyme and 100% = no enzyme wells
RecA splice inh – blocks M. tuberculosis RecA intein splicing. cell-free RecA intein splicing, fluorescence. AID 2221. inhibition, % (concentration not given with the values). 290,000 tested, 0.75% active. P9WHJ3; in the data active = inhibition above about 30%;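 also: 0% = vehicle wells and 100% = reference inhibitor control wells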
Mtb FBA inh conf – confirmation of M. tuberculosis fructose-bisphosphate aldolase inhibitors; shares compounds with Mtb FBA inh; purified M. tuberculosis FBA, fluorescence read-out; inhibition, % at 1 µM; 5,600 tested, 78% active; AID 651616; in the data active = inhibition above about 27%;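 also: 0% = vehicle wells and 100% = reference inhibitor wells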
GDH-TPI counter-2 – inhibits GDH-TPI coupling enzymes, flagging Mtb FBA hits; GDH-TPI coupled enzyme counterscreen, fluorescence; AID 652141; inhibition, % at 1 µM; 5,600 tested, 81% active; shares compounds with Mtb FBA inh; in the data active = inhibition above about 10%
GDH-TPI dose – GDH-TPI dose response counter-screen for Mtb FBA | AID 652145 | IC50, µM | GDH-TPI coupled enzyme assay, fluorescence, artifact counterscreen | 170 tested, 79% active | shares compounds with Mtb FBA inh; call rule not given here
* marks the source's active call; other numbers are inactive results; x = not tested or not shown; + = active, no number. Rule as the data show it, unless noted: active = inhibition above about 30%; inactive = the rest.

SMILES	Mtb FBA inh	GDH-TPI counter-1	CCHF vOTU inh	RecA splice inh	Mtb FBA inh conf	GDH-TPI counter-2	others
COC(=O)CN(c1ccc2c(c1)OCCO2)S(=O)(=O)c1ccccc1	36.7*	1.4	-2.5	0.7	12.1	-1.3	GDH-TPI dose=>10
CCN(CC)CCNc1nc(SC)nc2sc3c(c12)CCN(C)C3	41.0*	1.3	-28.3	-5.5	96.5*	75.1*
C=CCn1c(C(C)NC(=O)c2cccc(C)c2)n[nH]c1=S (stereo not given)	2.5	9.7	16.8	-1.1	x	x
Clc1ccc(/C=C/c2nc3ccccc3[nH]2)c(Cl)c1	62.9*	16.0	-103.7	7.0	59.6*	43.6*
CCCCNC(=S)Nc1ccc(-c2nc3ccc(C)cc3s2)cc1	56.1*	20.7	-63.0	-1.8	-2.2	-4.7
Nc1nc(OCc2ccccc2)c2[nH]cnc2n1	0.6	-15.0	2.5	11.4	x	x
COc1cc2c(cc1OC)CN(CC(O)c1ccccc1)CC2 (stereo not given)	57.4*	8.3	-64.7	-100.5	40.9*	33.0*
CCC(=O)NC(C)c1cc(Cl)c2ccccc2c1O (stereo not given)	8.7	-4.3	-4.7	x	x	x
N#Cc1c(-c2ccco2)cc(-c2ccccc2)[nH]c1=O	77.8*	14.7	-103.8	-14.9	79.9*	67.9*
O=C(Nc1nc2ncccn2c1-c1ccc(C(F)(F)F)cc1)c1ccccc1	x	x	-1.2	x	x	x
Clc1ccccc1-c1nnc2sc(-c3ccc4c(c3)OCO4)nn12	27.6*	10.1	1.8	0.5	+	+
COc1ccc2[nH]c(-c3ccccc3)cc2c1	99.6*	8.0	-34.4	0.6	90.7*	71.5*
Cc1cc(N2CCCC2)nc2ccc(NC(=S)NC(C)C)cc12	30.7*	17.9	-10.8	-6.3	23.6	15.7*
c1ccc(COn2c(-c3ccccc3)nc3c2CCc2nonc2-3)cc1	53.2*	0.4	4.3	-0.7	106.9*	93.0*
CCOC(=O)C1=CCN(S(=O)(=O)c2cccc(Cl)c2)C1c1ccc(Cl)c(Cl)c1 (stereo not given)	x	x	11.5	x	x	x
COc1ccc(OC)c(/C=N/NC(=O)CNC(=O)c2ccc(S(=O)(=O)N3CCCC3)cc2)c1	35.8*	2.6	-40.0	1.2	164.7*	120.8*
COC(=O)c1sccc1NC(=O)CN(C)NS(=O)(=O)c1ccc(Cl)cc1	1.2	12.7	-10.6	-2.0	x	x
COc1ccc(C2C(C(=O)N3CCOCC3)=C(C)NC3=C2C(=O)CC(C)(C)C3)c(OC)c1 (stereo not given)	58.4*	9.1	-91.0	-19.8	+	+
COc1ccc(/C=C/C(=O)O)cc1	4.2	0.7	-1.4	x	x	x
C=CCc1c(OC)ccc2c1c(S(=O)(=O)c1ccc(C)cc1)cn2COC	-1.9	1.1	8.4	4.1	x	x
COc1ccc(CC(=O)Nc2ccc(-c3cn4cccc(C)c4n3)cc2)cc1OC	8.8	11.4	-4.9	-0.1	x	x
O=C(COc1ccc2c3c(c(=O)oc2c1)CCCC3)NCCCN1CCCC1=O	62.4*	13.7	-23.4	-2.0	92.5*	78.7*
CCN(CC)CCCNC(=O)CCC(=O)Nc1ccc2nc(N3CCC(C)CC3)cc(C)c2c1	65.2*	-2.6	-57.8	-8.6	12.0	-1.7	GDH-TPI dose=1.26*
Cc1ccc(C(=O)NCc2ccccn2)cc1Cl	1.1	0.8	-17.0	-0.7	x	x
Cc1ccc(CNC(=O)CN(C(=O)C2(C)CC(=O)N=C3C=CC=CN32)c2cc(C)ccc2C)cc1 (stereo not given)	90.6*	21.6	-76.7	1.3	+	+
SMILES	Mtb FBA inh	GDH-TPI counter-1	CCHF vOTU inh	RecA splice inh	Mtb FBA inh conf	GDH-TPI counter-2	others
COc1ccc(N2C(=O)c3ccccc3NC23CCC(C)CC3)cc1 (stereo not given)	9.7	1.3	-11.6	x	x	x
NC(=O)CC(NC(=O)OCc1ccccc1)C(=O)O (stereo not given)	0.7	0.0	13.7	0.4	x	x
O=C(COc1ccc2c3c(c(=O)oc2c1)CCCC3)NCc1ccccn1	86.3*	8.6	-16.5	-2.1	+	+
CCCS(=O)(=O)NC(=O)C1(C)CCN(C(=O)c2cncc(Br)c2)C1 (stereo not given)	0.6	-3.6	8.7	x	x	x
COc1ccccc1CNC(=O)c1ccccc1N	53.8*	-8.3	x	-0.6	59.6*	51.1*
c1ccc(C2CC(c3cccs3)=NN2c2ccccc2)cc1 (stereo not given)	87.0*	7.4	-5.1	-7.1	170.6*	119.0*
O=C(O)COc1ccc2c3c(c(=O)oc2c1)CCC3	96.3*	6.0	-22.6	-3.2	71.8*	47.2*
COCCNC(=O)c1cc2c(-c3ccccc3F)nn(C)c2s1	35.1*	15.9	0.4	1.3	116.9*	88.0*
CCC(CO)Nc1ncnc2c1cnn2-c1ccc(OC)cc1 (stereo not given)	30.4*	-3.4	3.8	0.3	63.0*	51.7*
O=C(CCN1C(=O)/C(=C/c2ccco2)SC1=S)Nc1ccc(C(=O)O)c(O)c1	1.6	4.1	14.0	26.8	x	x
CC1(C(=O)NCc2ccccc2)CN(S(C)(=O)=O)CC(=O)N1CCc1ccccc1F (stereo not given)	x	x	0.1	x	x	x
COCCCNC(=S)NCCCNc1nc2cc3c(cc2cc1C#N)OCO3	72.3*	11.6	-83.3	-111.1	15.4	5.8
Cc1ccc(NC(=S)N2CCCCC2)cc1C	-1.2	4.2	6.1	0.8	x	x
COc1cc2c3nnc(-c4ccc(F)cc4)c-3cn(Cc3ccc(C)cc3)c2cc1OC	2.8	7.1	-17.2	-74.3	x	x
CN1CCn2cnc(C(=O)N[C@@H](Cc3ccccc3)C(=O)OC(C)(C)C)c2C1=O	-2.9	9.9	-1.5	x	x	x
O=C(NCCCN1CCOCC1)c1cc(-c2ccc3c(c2)OCO3)nc2ccccc12	0.9	25.5	10.7	0.8	x	x
COCc1cc(C)nc(NC2CCCCC2)c1C#N	84.8*	10.6	-44.7	x	81.3*	67.2*
Cc1[nH]c2ccccc2c1CC#N	0.5	2.3	-5.8	-1.4	x	x
C[C@@H](CO)N(CCc1cn(Cc2ccccc2)nn1)S(=O)(=O)c1ccccc1Br	x	x	-5.2	x	x	x
C[C@H]1COC(=O)[C@@H](Cc2ccc(F)cc2)C/C=C\C[C@@H](CC(=O)N[C@@H](CO)Cc2ccccc2)C(=O)N1	2.1	6.5	9.6	x	x	x
Cn1c(=O)c2cc(NC(=O)NCCc3cccs3)ccc2n1C/C=C/c1ccccc1	65.3*	18.1	x	x	1.2	-3.5
Cc1cc(-n2c(C)cc(C(=O)COc3ccc4ccc(=O)oc4c3)c2C)no1	28.3*	2.8	-28.1	-1.0	59.8*	59.1*
Cc1ccc(C(=O)N/C(=C\c2cn(S(=O)(=O)N(C)C)c3ccccc23)C(=O)NCCN2CCOCC2)cc1	1.8	10.3	10.3	2.1	x	x
O=C(/C=C/c1ccc2c(c1)OCO2)N1CCOCC1	7.8	27.4	7.8	-1.3	x	x
Cc1c(C)c2ccc(OCC(=O)N3CCOCC3)c(C)c2oc1=O	81.3*	8.2	-28.8	0.0	-0.3	-4.4
